# Assay outcomes as filed in PubChem.
# RE007 growth inh – qHTS Assay for Inhibitors of the HIV-1 protein Vpr. 0.21% of 360,000 active. AID 651644, 2012. Potency, µM (doses to about 92.2 µM), without a hit: at the top dose activity change, negative = less growth, actives largely listed as inhibitors. S. pombe RE007 Vpr strain, BacTiter-Glo ATP luminescence, 24 h; active = well fitted falling curve with a large enough effect; inconclusive = small, poorly fitted or top-dose-only effect; inactive = no such curve, though single readings can be large or run the other way; note: potency is the fitted concentration of half-maximal effect; nearly all actives have a fitted effect of over 50% in size
#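 Fission yeast strain RE007, carrying one chromosomally integrated HIV-1 vpr copy, was seeded at OD 0.01 in PMG+AL medium with 23 nL pinned compound. After 24 h at 30 °C and 99% humidity, viability was read by BacTiter-Glo luminescence.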
# HCMV antiviral – qHTS Assay for inhibitors of the human cytomegalovirus (HCMV) | 4.5% of 410,000 active | HFF cells, HCMV-luciferase reporter, 72 h; active compounds read low | activity change, negative = inhibition, % at 57.5 µM | AID 1259415, 2018; in the data active = activity change below about -60%; inconclusive = no clear call, values can overlap the other calls; inactive = above about -39%
#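 Compounds were evaluated in HFFs infected with an HCMV luciferase reporter virus (MOI 1 PFU/cell). Luciferase in lysates collected 72 h post infection served as the replication measure.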
# FMDV antiviral – High Throughput Screening for Foot and Mouth Disease Virus Antivirals; FMDV antiviral cell-based qHTS; Potency, µM (titrated, usually from 57.9 µM), without a hit: top-dose activity change, negative = inhibition, actives largely listed as inhibitors; 1.2% of 410,000 active; AID 1159524, 2015; calls by dose curve; tested in HEK293T cells; note: read-out not given here; potency is the fitted concentration of half-maximal effect; nearly all actives have a fitted effect of over 45% in size
# Giardia FBPA inh-1 – qHTS Assay for Inhibitors of Fructose-1,6-bisphosphate Aldolase from Giardia Lamblia; A8B2U2; 0.71% of 290,000 active; Potency, µM (highest dose often 59.6 µM), for the others: at the highest dose activity, negative = inhibition, most hits filed as inhibitors; purified Giardia FBPA; note: potency is the fitted concentration of half-maximal effect; nearly all actives have a fitted effect of over 55% in size
# Target sequence (A8B2U2 whole entry, looked up): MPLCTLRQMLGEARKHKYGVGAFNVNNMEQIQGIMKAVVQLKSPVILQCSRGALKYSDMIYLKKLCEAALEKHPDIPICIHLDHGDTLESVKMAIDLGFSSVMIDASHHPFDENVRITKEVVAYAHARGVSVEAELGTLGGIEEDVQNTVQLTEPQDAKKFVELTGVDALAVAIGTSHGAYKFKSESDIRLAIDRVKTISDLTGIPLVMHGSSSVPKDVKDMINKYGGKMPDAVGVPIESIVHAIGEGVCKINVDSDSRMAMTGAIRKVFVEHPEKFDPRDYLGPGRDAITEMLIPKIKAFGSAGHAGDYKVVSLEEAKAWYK
#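 40 nM FBPA preincubated 10 min at RT with compound (up to 57.5 uM final), then substrate plus GAPDH/TPI/NAD/arsenate coupling and diaphorase/resazurin added. Fluorescence read after 20 min at RT, 525/598 nm.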
# TbPYK inhibitor – qHTS of Trypanosoma Brucei Inhibitors; TbPYK enzyme, Kinase-Glo Plus ATP luminescence, 45 min; 0.12% of 410,000 active; pyruvate kinase (Trypanosoma brucei), Q57TT1; AID 624173, 2012; Potency, µM (series often up to 76.8 µM), inactives show top-dose activity, negative = inhibition, usual class: inhibitors; note: potency is the fitted concentration of half-maximal effect; nearly all actives have a fitted effect of over 50% in size
#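 Quantitative HTS: titrated library compounds versus trypanosomal pyruvate kinase in TEA buffer (pH 7.2) containing KCl, MgCl2, BSA and Tween-20. Reactions were initiated with ADP, 130 uM final. Kinase-Glo Plus luminescence was read after 45 min at RT.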
# Sm TGR inh – qHTS Assay for the Inhibitors of Schistosoma Mansoni Peroxiredoxins; Schistosoma mansoni thioredoxin glutathione reductase (TGR), Q962Y6; Potency, µM (top dose mostly 114 µM), for the others: at the top dose activity change, negative = inhibition, hits mostly inhibitors; purified TGR, DTNB reduction, TNB absorbance 405 nm; 3% of 360,000 active; note: potency is the fitted concentration of half-maximal effect; nearly all actives have a fitted effect of over 60% in size
#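 TGR 20 nM + NADPH 100 uM (dispensed conc.), cpd preinc 15 min RT; start with NADPH (500 uM addition) then DTNB (15 mM addition). Kinetic TNB absorbance, 405 nm filter. Four-parameter Hill fit across titration.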
# Giardia growth – qHTS Assay for Inhibitors of Fructose-1,6-bisphosphate Aldolase from Giardia Lamblia: Giardia lamblia growth inhibition; shares compounds with Giardia FBPA inh-1; Giardia lamblia trophozoite growth inhibition; Potency, µM (top dose mostly 57.5 µM), for inactives: at the highest dose activity change, negative = inhibition, most hits filed as inhibitors; 5% of 1,500 active; AID 2785, 2010;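 note: potency is the fitted concentration of half-maximal effect; trophozoites exposed to compound for 48 h at 37 °C; nearly all actives have a fitted effect of over 70% in size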
# Mammalian tox – qHTS Assay for Inhibitors of Fructose-1,6-bisphosphate Aldolase from Giardia Lamblia: Mammalian cellular toxicity; shares compounds with Giardia FBPA inh-1; mammalian cell viability counter-screen, qHTS; Potency, µM (doses to about 57.5 µM), for the others: top-dose viability change, negative = toxicity, most hits filed as inhibitors; 4% of 1,500 active; AID 2786, 2010;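 note: Chinese hamster ovary cells used as mammalian cytotoxicity surrogate; viability measured as cellular ATP by luminescence; potency is the fitted concentration of half-maximal effect; compound exposure lasted 48 h before reading; nearly all actives have a fitted effect of over 60% in size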
# Giardia FBPA inh-2 – qHTS Assay for Inhibitors of Fructose-1,6-bisphosphate Aldolase from Giardia Lamblia: Primary screen confirmation. shares compounds with Giardia FBPA inh-1. AID 2787, 2010. Potency, µM (titrated, usually from 57.5 µM), for the others: at the highest dose activity change, negative = inhibition, actives largely listed as inhibitors. purified Giardia aldolase enzyme activity, qHTS. 5% of 1,500 active; note: potency is the fitted concentration of half-maximal effect; nearly all actives have a fitted effect of over 45% in size
# Rabbit FBPA inh – qHTS Assay for Inhibitors of Fructose-1,6-bisphosphate Aldolase from Giardia Lamblia: Rabbit FBPA Selectivity; Rabbit muscle FBPA enzyme inhibition, selectivity counter-screen; Potency, µM (highest dose often 57.5 µM), for the others: at the top dose activity, negative = inhibition, most hits filed as inhibitors; shares compounds with Giardia FBPA inh-1; 4% of 1,500 active; note: potency is the fitted concentration of half-maximal effect; nearly all actives have a fitted effect of over 60% in size
# GAPDH counter – qHTS Assay for Inhibitors of Fructose-1,6-bisphosphate Aldolase from Giardia Lamblia: Coupling assay counterscreen confirmation; shares compounds with Giardia FBPA inh-1; GAPDH coupling enzyme counterscreen, biochemical, qHTS; Potency, µM (series often up to 57.5 µM), inactives show top-dose activity change, negative = inhibition, hits mostly inhibitors; 6% of 1,500 active; AID 2795, 2010; note: potency is the fitted concentration of half-maximal effect; nearly all actives have a fitted effect of over 55% in size
# Numbers without * were called inactive; u = inconclusive; x = no result shown; [ ] = remark or other dose. This is a sample that favours compounds with a hit; in the whole collection about 7.7% have one here. Unless noted, calls come from the whole dose curve; as a rule, active = well fitted curve in the direction sought with a large enough effect; inconclusive = small, poorly fitted or top-dose-only effect, or another doubt; inactive = no such curve, though single readings can be large; an effect the other way counts as inactive or inconclusive. % is set by controls: 0 for no effect and ±100 for the full control effect.
SMILES,RE007 growth inh,HCMV antiviral,FMDV antiviral,Giardia FBPA inh-1,TbPYK inhibitor,Sm TGR inh,Giardia growth,Mammalian tox,Giardia FBPA inh-2,Rabbit FBPA inh,GAPDH counter
Brc1ccc2nc(-c3ccc(CN4CCC5(CC4)CNc4ccccc45)cc3)c(-c3ccccc3)nc2c1,x,-12,x,x,x,x,x,x,x,x,x
NC(=S)NNc1ccc(Cl)c(Cl)c1,11µM*,1,-16%,13µM*,-13%,2µM*,13%,-10%,-15%,3%,-6%
COC(=O)C(C)CCCC(C)CCCC(C)CCCC(C)C (stereo not given),x,x,x,-3%,x,x,x,x,x,x,x
O=C(Nc1ccnn1C1CCN(Cc2cccc(OCCO)c2)CC1)c1cccc(F)c1,-4%,76,-16%,6%,-10%,-6%,x,x,x,x,x
CCS(=O)(=O)N1CCN(Cc2ccncc2)CC1,-7%,28,x,14µM*,-8%,5%,14%,12%,7%,4%,17%
COc1ccc(NC(=O)Cn2c(=O)n(-c3ccc(CC(=O)NCC4CCCO4)cc3)c(=O)c3ccccc32)c(OC)c1 (stereo not given),x,4,-17%,x,-15%,-2%,x,x,x,x,x
Cc1nn(C)cc1NC(=O)c1cc2nc(-c3ccco3)cc(C(F)(F)F)n2n1,-23%,-7,-1%,-3%,4%,6%,x,x,x,x,x
O=[N+]([O-])c1cc(CN2CCN(c3cccc(C(F)(F)F)c3)CC2)c2cccnc2c1O,-8%,-76*,-15%,16µM*,-6%,-27%,-17%,-28%,-10%,-19%,-21%
CN1CCN(C(c2ccc(F)cc2)c2ccc3cccnc3c2O)CC1 (stereo not given),-13%,x,-4%,x,4%,x,x,x,x,x,x
CCOC(=O)Cc1csc(NC(=S)NC(=O)c2cc(OC)c(OC)c(OC)c2)n1,22%,26,u,20µM*,0%,-10%,-27%,-7%,-11%,-3%,2%
CC(C)(C)c1cc(Cl)ccc1OCCn1ccnc1,0%,-26,-16%,18µM*,-6%,6%,5%,12%,-11%,0%,-21%
COc1ccc(-c2c(C(F)(F)F)oc3c(CN4CCN(C)CC4)c(O)ccc3c2=O)cc1,-3%,-6,-17%,7%,5%,4%,x,x,x,x,x
O=C(O)c1ncn(Cc2ccccc2)c1C(=O)O,-8%,-12,-9%,7.9µM*,0%,9%,u,-4%,7%,3%,6%
CCOC(=O)c1cccc(NC(=S)NC(=O)c2cccnc2)c1,-6%,13,7%,10µM*,-5%,22µM*,-12%[38.3 µM],3%,-10%,-10%,-2%
CCc1ccc(CNC(=O)C2CCN(C(=O)N3CC(CC)Oc4ccc(C)cc43)CC2)cc1 (stereo not given),x,88,u,x,4%,10%,x,x,x,x,x
